According to PubChem BioAssay (NCI):
This is part of a sample that, as a whole, favours compounds with a hit. Of some 83,000 tested, about 20% had one in any assay.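 The test compound was applied at a single concentration to cells in 96-well plates for 48 hours, and percent growth was recorded.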 Activity calls are given as the source filed them. How the source made its calls: active means growth percent below 10; inactive means the rest.

What was measured:
Assay in all cases: NCI-60 one-dose screen, 48 h (100 = growth as untreated, 0 = no growth, -100 = all killed)
HCT-15 colon = conditions: 10 µM unless noted
HT29 colon = conditions: 10 µM unless noted
SNB-75 CNS = conditions: 10 µM unless noted
SNB-19 CNS = conditions: 10 µM unless noted
SK-MEL-5 melanoma = conditions: 10 µM unless noted
UACC-62 melanoma = conditions: 10 µM unless noted
LOX IMVI melanoma = conditions: 10 µM
SK-MEL-28 melanoma = conditions: 10 µM unless noted
U251 CNS = conditions: 10 µM unless noted
PC-3 prostate = conditions: 10 µM unless noted

Measured: growth

C=CC(C)C(C)(C)O (configuration not stated)
inactive: HCT-15 colon 104% | HT29 colon 101% | SNB-75 CNS 101% | SNB-19 CNS 109% | SK-MEL-5 melanoma 107% | UACC-62 melanoma 102% | LOX IMVI melanoma 99.2% | SK-MEL-28 melanoma 113%

CC(=O)OCC1CCC(COC(C)=O)CC1 (configuration not stated)
inactive: HCT-15 colon 95% | SNB-75 CNS 87.4% | SNB-19 CNS 109% | U251 CNS 105% | PC-3 prostate 111% | SK-MEL-5 melanoma 103% | UACC-62 melanoma 97.7% | LOX IMVI melanoma 94% | SK-MEL-28 melanoma 102%

CCOc1ccc2c(c1)c(C)cc(C)[n+]2CC
inactive: HCT-15 colon 112% | HT29 colon 81.8% | SNB-75 CNS 71.2% | SNB-19 CNS 64.8% | PC-3 prostate 48.7% | SK-MEL-5 melanoma 78.3% | UACC-62 melanoma 92.8% | LOX IMVI melanoma 73.8% | SK-MEL-28 melanoma 102%

Cn1c2ccccc2c2nnc(NCCCCO)nc21
inactive: HCT-15 colon 88.9% | HT29 colon 102% | SNB-75 CNS 56.2% | SNB-19 CNS 94.7% | PC-3 prostate 100% | SK-MEL-5 melanoma 94.4% | UACC-62 melanoma 103% | LOX IMVI melanoma 89.1% | SK-MEL-28 melanoma 109%

N#CCCN1C(=O)CCC1C(=O)O (configuration not stated)
inactive: HCT-15 colon 97.8% | HT29 colon 89.8% | SNB-75 CNS 103% | SNB-19 CNS 101% | PC-3 prostate 90.9% | SK-MEL-5 melanoma 110% | UACC-62 melanoma 105% | LOX IMVI melanoma 120% | SK-MEL-28 melanoma 124%

CN(C)c1ncnc2c1cnn2C
inactive: HCT-15 colon 113% | HT29 colon 109% | SNB-75 CNS 90.7% | SNB-19 CNS 99.1% | PC-3 prostate 85.2% | SK-MEL-5 melanoma 97.2% | UACC-62 melanoma 92.9% | LOX IMVI melanoma 94.9% | SK-MEL-28 melanoma 112%

N#CC1(O)CCCCC1
inactive: HCT-15 colon 99.6% | HT29 colon 104% | SNB-75 CNS 49.2% | SNB-19 CNS 108% | PC-3 prostate 95.2% | SK-MEL-5 melanoma 106% | UACC-62 melanoma 106% | LOX IMVI melanoma 91.7% | SK-MEL-28 melanoma 109%

C[n+]1cc2cc3c(cc2c2ccccc21)OCO3
inactive: HCT-15 colon 97.2% | HT29 colon 63% | SNB-75 CNS 22.5% | SNB-19 CNS 16.1% | PC-3 prostate 51.6% | SK-MEL-5 melanoma 43.1% | UACC-62 melanoma 72.7% | LOX IMVI melanoma 63.2% | SK-MEL-28 melanoma 45.6%

Cc1ccc(NC(=S)N2CCOCC2)cc1C
inactive: HCT-15 colon 86.2% | HT29 colon 114% | SNB-75 CNS 106% | SNB-19 CNS 94.5% | PC-3 prostate 104% | SK-MEL-5 melanoma 96.5% | UACC-62 melanoma 94% | LOX IMVI melanoma 82.3% | SK-MEL-28 melanoma 111%

ClCC(Cl)C1CCC(Cl)C(Cl)C1 (configuration not stated)
inactive: HCT-15 colon 99% | HT29 colon 103% | SNB-75 CNS 89.6% | SNB-19 CNS 99.8% | PC-3 prostate 102% | SK-MEL-5 melanoma 105% | UACC-62 melanoma 103% | LOX IMVI melanoma 95.9% | SK-MEL-28 melanoma 103%

CNc1ccccc1C(=O)N/N=C/C=C/c1ccccc1
inactive: HCT-15 colon 33.8% | SNB-19 CNS 53.9% | PC-3 prostate 18.7% | SK-MEL-5 melanoma 18.2% | UACC-62 melanoma 49.3% | LOX IMVI melanoma 14.7% | SK-MEL-28 melanoma 39.3%
active: HT29 colon 3.82% | SNB-75 CNS -15.6%

CCOC(=O)c1ccc(Nc2sc(C(=O)c3ccc(Br)cc3)c(N)c2C#N)cc1
active: HT29 colon 2.05% | SNB-75 CNS -18.6%
inactive: HCT-15 colon 27% | SNB-19 CNS 62.5% | PC-3 prostate 17.5% | SK-MEL-5 melanoma 12.6% | UACC-62 melanoma 36.7% | SK-MEL-28 melanoma 36.3%

C=CC1=NC(C)(C)CC(C)O1 (configuration not stated)
inactive: HCT-15 colon 98.9% | HT29 colon 106% | SNB-75 CNS 72% | SNB-19 CNS 99.5% | PC-3 prostate 102% | SK-MEL-5 melanoma 105% | UACC-62 melanoma 100% | LOX IMVI melanoma 98.4% | SK-MEL-28 melanoma 96.6%

CN1CCCN(C(c2ccccc2)c2ccc(Cl)cc2)CC1 (configuration not stated)
inactive: HCT-15 colon 85.9% | HT29 colon 86.6% | SNB-75 CNS 59% | SNB-19 CNS 117% | PC-3 prostate 86.5% | SK-MEL-5 melanoma 94.8% | UACC-62 melanoma 106% | LOX IMVI melanoma 89.4% | SK-MEL-28 melanoma 103%

Clc1ccc(-c2noc(/C=C\c3ccccc3)n2)cc1
inactive: HCT-15 colon 95% | HT29 colon 102% | SNB-75 CNS 103% | SNB-19 CNS 102% | PC-3 prostate 102% | SK-MEL-5 melanoma 97.6% | UACC-62 melanoma 100% | LOX IMVI melanoma 97.5% | SK-MEL-28 melanoma 106%

COC1OC(C(COC(C)=O)OC(C)=O)C(OC(C)=O)C(OC(C)=O)C1OC(C)=O (configuration not stated)
inactive: HCT-15 colon 92.5% | HT29 colon 105% | SNB-75 CNS 97.6% | SNB-19 CNS 99.4% | PC-3 prostate 107% | SK-MEL-5 melanoma 106% | UACC-62 melanoma 110% | LOX IMVI melanoma 103% | SK-MEL-28 melanoma 105%
